Results from the supplement of paper PMC10849652.
Of roughly 8,800 targets only a part is listed; those with a hit were picked by preference. About 0.5% of all pairs of compound and target were hits.

How the values were obtained:
Assay in all cases: log2 fold change, soluble protein after heating vs DMSO (PISA); higher = thermal stabilisation; K562 lysate, 10 uM; active = over 0.2 and 3.5 SD of the protein, either way, in both replicates (recomputed)
nilotinib = compound: Cc1cn(-c2cc(NC(=O)c3ccc(C)c(Nc4nccc(-c5cccnc5)n4)c3)cc(C(F)(F)F)c2)cn1 [nilotinib]
Method in brief: (§1)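 Thermal stability, expressed as log-two fold change relative to solvent controls, is given from duplicates. Crude K562 extract in PBS pH 7.4 with 1 mM MgCl2, at 1 mg/mL protein, was treated with 10 μM compound for 30 min and heated in aliquots for 3 min across 48°C-58°C. After pooling, adjustment to 0.5% NP-40 at 4°C and centrifugation at 21,000xg for 90 min, supernatant protein was measured by TMTpro 16plex LC-MS/MS with channel sums equalised.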

[1] = compound: Cc1nc(Nc2n[nH]c3c2CN(C(=O)N[C@H](CN(C)C)c2ccccc2)C3(C)C)c2sccc2n1
Method in brief: as §1

dasatinib = compound: Cc1nc(Nc2ncc(C(=O)Nc3c(C)cccc3Cl)s2)cc(N2CCN(CCO)CC2)n1 [dasatinib]
Method in brief: as §1

[2] = compound: Cc1ncc(-c2ccnc(Nc3ccc(S(C)(=O)=O)cc3)n2)n1C(C)C
Method in brief: as §1

[3] = compound: Cn1cc(-c2ccc3c(c2)CCN3C(=O)Cc2cccc(C(F)(F)F)c2)c2c(N)ncnc21
Method in brief: as §1

quisinostat = compound: Cn1cc(CNCC2CCN(c3ncc(C(=O)NO)cn3)CC2)c2ccccc21 [quisinostat]
Method in brief: as §1

tipifarnib = compound: Cn1cncc1[C@@](N)(c1ccc(Cl)cc1)c1ccc2c(c1)c(-c1cccc(Cl)c1)cc(=O)n2C [tipifarnib]
Method in brief: as §1

[4] = compound: NC(=O)Nc1cc(-c2cccc(F)c2)sc1C(=O)N[C@H]1CCCNC1
Method in brief: as §1

[5] = compound: NC(=O)c1cnc(N[C@@H]2CCCC[C@@H]2N)nc1Nc1cccc(-n2nccn2)c1
Method in brief: as §1

[6] = compound: NC1(c2ccc(-c3nc4ccn5c(=O)[nH]nc5c4cc3-c3ccccc3)cc2)CCC1
Method in brief: as §1

vorinostat = compound: O=C(CCCCCCC(=O)Nc1ccccc1)NO [vorinostat]
Method in brief: as §1

silmitasertib = compound: O=C(O)c1ccc2c(c1)nc(Nc1cccc(Cl)c1)c1ccncc12 [silmitasertib]
Method in brief: as §1

[7] = compound: O=C1NC(=O)C(c2cnc3ccccn23)=C1c1cn2c3c(cc(F)cc13)CN(C(=O)N1CCCCC1)CC2
Method in brief: as §1

[8] = compound: NCC(=O)Nc1ccc(-n2nc(C(F)(F)F)cc2-c2ccc3c(ccc4ccccc43)c2)cc1
Method in brief: as §1

entospletinib = compound: c1cn2cc(-c3ccc4cn[nH]c4c3)nc(Nc3ccc(N4CCOCC4)cc3)c2n1 [entospletinib]
Method in brief: as §1

Measured: log2 fold change

IGFBP4 (UniProt P22692)
Chain of UniProt P22692 (P22692 whole entry, looked up): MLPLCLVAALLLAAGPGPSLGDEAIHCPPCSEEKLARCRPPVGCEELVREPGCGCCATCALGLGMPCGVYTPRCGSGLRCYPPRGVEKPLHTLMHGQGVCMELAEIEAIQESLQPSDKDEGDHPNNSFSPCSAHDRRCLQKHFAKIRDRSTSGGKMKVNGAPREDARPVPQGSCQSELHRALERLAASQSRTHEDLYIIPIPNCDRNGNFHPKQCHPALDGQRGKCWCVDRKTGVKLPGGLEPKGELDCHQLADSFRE
inactive: nilotinib 0.005 | [1] -0.01 | dasatinib 0.085 | [2] -0.053 | [3] -0.022 | quisinostat -0.049 | tipifarnib 0.119 | [4] -0.021 | [5] 0.293 | [6] -0.026 | vorinostat 0.049 | silmitasertib -0.026 | [7] 0.023

HDAC2 (UniProt Q92769)
Chain of UniProt Q92769 (Q92769 whole entry, looked up): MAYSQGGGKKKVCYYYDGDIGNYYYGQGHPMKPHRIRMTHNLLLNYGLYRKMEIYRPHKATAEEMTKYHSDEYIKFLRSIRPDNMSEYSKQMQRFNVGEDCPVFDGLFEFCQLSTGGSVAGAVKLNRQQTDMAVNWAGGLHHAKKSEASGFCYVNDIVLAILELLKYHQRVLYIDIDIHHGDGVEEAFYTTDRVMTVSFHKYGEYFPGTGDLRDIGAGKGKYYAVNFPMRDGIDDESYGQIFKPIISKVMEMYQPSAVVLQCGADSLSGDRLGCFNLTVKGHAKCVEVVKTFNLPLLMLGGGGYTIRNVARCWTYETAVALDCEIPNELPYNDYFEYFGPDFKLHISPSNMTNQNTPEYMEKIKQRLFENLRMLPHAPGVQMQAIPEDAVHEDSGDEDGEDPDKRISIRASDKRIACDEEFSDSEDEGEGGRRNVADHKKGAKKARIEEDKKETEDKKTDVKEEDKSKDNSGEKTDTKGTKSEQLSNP
inactive: nilotinib -0.022 | [1] 0.014 | dasatinib -0.024 | [2] -0.013 | [3] 0.044 | tipifarnib -0.011 | [4] 0.018 | [5] 0.001 | [6] -0.031 | [8] 0.001 | silmitasertib -0.002 | [7] 0.057 | entospletinib -0.005
active: quisinostat 0.635

JAK3 (UniProt P52333)
Chain of UniProt P52333 (P52333 whole entry, looked up): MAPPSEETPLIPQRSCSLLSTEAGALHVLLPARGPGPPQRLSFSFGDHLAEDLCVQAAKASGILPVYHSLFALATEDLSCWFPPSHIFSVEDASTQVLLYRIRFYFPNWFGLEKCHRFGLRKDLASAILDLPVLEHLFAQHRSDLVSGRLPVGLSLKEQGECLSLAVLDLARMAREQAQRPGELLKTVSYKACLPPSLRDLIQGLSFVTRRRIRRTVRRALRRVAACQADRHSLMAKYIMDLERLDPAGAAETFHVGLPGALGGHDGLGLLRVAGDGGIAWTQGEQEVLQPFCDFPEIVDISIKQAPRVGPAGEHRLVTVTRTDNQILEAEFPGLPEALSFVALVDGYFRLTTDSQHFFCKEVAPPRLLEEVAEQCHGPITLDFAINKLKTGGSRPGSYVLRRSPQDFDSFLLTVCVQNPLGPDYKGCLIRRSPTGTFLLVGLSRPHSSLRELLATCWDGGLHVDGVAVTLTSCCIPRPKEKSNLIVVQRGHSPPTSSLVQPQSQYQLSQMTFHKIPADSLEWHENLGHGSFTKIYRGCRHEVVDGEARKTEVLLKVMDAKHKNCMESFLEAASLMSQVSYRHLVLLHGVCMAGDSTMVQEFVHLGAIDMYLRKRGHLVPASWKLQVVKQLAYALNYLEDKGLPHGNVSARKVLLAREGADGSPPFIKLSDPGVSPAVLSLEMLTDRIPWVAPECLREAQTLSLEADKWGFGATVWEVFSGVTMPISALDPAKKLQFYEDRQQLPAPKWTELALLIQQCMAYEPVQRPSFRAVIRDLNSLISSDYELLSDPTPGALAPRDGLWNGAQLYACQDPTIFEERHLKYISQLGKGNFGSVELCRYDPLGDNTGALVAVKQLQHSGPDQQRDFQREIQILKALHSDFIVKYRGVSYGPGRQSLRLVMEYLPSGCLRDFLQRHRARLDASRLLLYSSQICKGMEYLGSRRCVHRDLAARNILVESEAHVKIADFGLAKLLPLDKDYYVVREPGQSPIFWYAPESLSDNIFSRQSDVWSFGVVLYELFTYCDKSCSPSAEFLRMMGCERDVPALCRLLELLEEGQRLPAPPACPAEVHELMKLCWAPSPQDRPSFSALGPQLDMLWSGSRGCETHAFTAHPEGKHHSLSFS
inactive: quisinostat 0.131 | [4] 0.008 | [5] -0.056 | [8] -0.319 | [7] -0.002

GSTM2 (UniProt P28161)
Chain of UniProt P28161 (P28161 whole entry, looked up): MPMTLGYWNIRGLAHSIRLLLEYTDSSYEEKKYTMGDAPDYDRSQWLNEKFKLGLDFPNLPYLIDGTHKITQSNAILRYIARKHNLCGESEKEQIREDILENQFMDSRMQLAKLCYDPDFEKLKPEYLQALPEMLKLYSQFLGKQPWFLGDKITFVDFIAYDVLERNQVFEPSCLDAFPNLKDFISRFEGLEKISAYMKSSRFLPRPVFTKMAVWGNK
active: vorinostat 0.323 | silmitasertib 0.378
inactive: nilotinib 0.124 | [1] -0.007 | dasatinib 0.027 | [2] 0.007 | [3] -0.005 | tipifarnib 0.064 | [5] -0.052 | [6] -0.019 | [8] 0.017 | entospletinib 0.044
